Screening data (PubChem)
Compounds with a hit are over-represented: about 6.2% of the library has one in this group of screens.
HT1080-NT tox: qHTS for induction of synthetic lethality in tumor cells producing 2HG: qHTS for the HT-1080-NT fibrosarcoma cell line | HT-1080-NT fibrosarcoma viability, CellTiter-Glo ATP luminescence, 48 h | Potency, µM (top dose mostly 46.1 µM), inactives show at the highest dose activity, negative = less viability, usual class: cytotoxic | 1.6% of 360,000 active | AID 686970, 2013;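 note: NT is the 2HG producing partner of a matched IDH1 knockdown line; 0% = DMSO-treated cells and -100% = media-only wells without cells; nearly all actives have a fitted effect of over 55% in size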
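Compounds were tested in concentration-response format on HT-1080-NT cells for 48 hours at 37 degrees C. Cell viability came from CellTiter-Glo luminescence; curves were classified by r2, response magnitude and activity.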
KB-3-1 cytotox: qHTS assay for MDR1-selective chemotherapeutics: Primary screen using the parental adenocarcinoma cell KB-3-1; Potency, µM (titrated, usually from 46.1 µM), actives largely listed as cytotoxic; 1.4% of 400,000 active; KB-3-1 viability, CellTiter-Glo ATP luminescence, 72 h; note: % is set by controls: 0 for no effect and ±100 for the full control effect; nearly all actives have a fitted effect of over 60% in size
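Parental KB-3-1 viability, qHTS format: 72 h compound exposure, 37 °C; CellTiter-Glo; media-only wells and DMSO plates as controls; concentration-effect fits on corrected data.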
HT1080 IDH1KD tx: qHTS for induction of synthetic lethality in tumor cells producing 2HG: qHTS for the HT-1080-IDH1KD cell line. Potency, µM (top dose mostly 46.1 µM), without a hit: at the top dose activity, negative = toxicity, usual class: cytotoxic. HT-1080 IDH1 knockdown viability, ATP luminescence, 48 h. 2% of 360,000 active. AID 686971, 2013;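 note: 0% = DMSO wells and -100% = cell-free medium wells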
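% activity derives from luminescence (CellTiter-Glo), normalised to DMSO and no-cell wells. HT-1080-IDH1KD cells, 750/well, had 48 h compound exposure at 37 °C.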
KB-V1 cytotox: qHTS assay for MDR1-selective chemotherapeutics: Primary screen using the drug-selected MDR subline cells KB-V1. KB-V1 MDR cells viability, CellTiter-Glo, 72 h. AID 1347076, 2019. Potency, µM (top dose mostly 46.1 µM), most hits filed as cytotoxic. 3.4% of 400,000 active; note: % is set by controls: 0 for no effect and ±100 for the full control effect; nearly all actives have a fitted effect of over 60% in size
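Cytotoxicity via CellTiter-Glo luminescence after 72 h compound exposure at 37 degrees C. Cells: drug-selected KB-V1 line, DMEM phenol-red free plus 10% FBS. Compounds tested at multiple concentrations; normalized data fitted to concentration-effect curves.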
ATXN viability: Viability Counterscreen for Primary qHTS for Inhibitors of ATXN expression; S2 cells (HEK-293 line with an ATXN2-luciferase reporter) viability, CellTiter-Fluor protease fluorescence, 24 h; Potency, µM (doses to about 56.7 µM), usual class: cytotoxic; 0.49% of 400,000 active; AID 651635, 2014; note: nearly all actives have a fitted effect of over 40% in size
ATXN2 expr inh: Primary qHTS for Inhibitors of ATXN expression; HEK-293 ATXN2-luciferase reporter, luminescence, 24 h; Potency, µM (series often up to 57 µM), for inactives: at the highest dose activity change, negative = inhibition, actives largely listed as inhibitors; 0.72% of 360,000 active; note: % is set by controls: 0 for no effect and ±100 for the full control effect; nearly all actives have a fitted effect of over 55% in size
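qHTS (up to 57 uM final) was run with 24 h compound exposure of reporter cells at 37 °C. Each well was multiplexed: SteadyGlo luminescence measured ATXN2-luciferase expression after a fluorogenic Gly-Phe-AFC viability readout (25 uM final).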
An asterisk follows results filed as active; i = inactive; ? = inconclusive; nt = no result given; [ ] = remark or other dose. Calls come from the whole dose curve; as a rule, active = well fitted curve in the direction sought with a large enough effect; inconclusive = small, poorly fitted or top-dose-only effect, or another doubt; inactive = no such curve, though single readings can be large; an effect the other way counts as inactive or inconclusive. Potency is the fitted concentration of half-maximal effect.

SMILES | HT1080-NT tox | KB-3-1 cytotox | HT1080 IDH1KD tx | KB-V1 cytotox | ATXN viability | ATXN2 expr inh
CC(=O)c1ccc(Nc2c3c(nc4ccccc24)CCCC3)cc1 | ? | ? | ? | i | ? | nt
Cc1ccc(NC(=S)N=Nc2c(O)n(C)c3ccc(S(=O)(=O)N4CCOCC4)cc23)cc1 | -3% | ? | ? | i | ? | ?
CC(=O)c1sc2c(c1OC(=O)c1ccc(Cl)cc1)c(=O)n(-c1ccccc1)c(=S)n2-c1ccccc1 | -19% | ? | ? | 15µM* | ? | 0%
COc1ccccc1OCC(=O)NCC1(N(C)C)CCCCC1 | nt | i | nt | i | i | 13%
CCOc1ccc(NC(=O)c2ccccn2)cc1 | ? | ? | ? | 21µM* | i | 10µM*
Cc1ccc(NC(=O)C2CCN(S(=O)(=O)c3ccc4c(c3)OCCCO4)CC2)nc1 | ? | 16µM* | -14% | ? | i | -14%
c1ccc(-c2cn(-c3ccccc3)c3[n+]2CCCS3)cc1 | ? | ? | ? | i | i | -5%
Cc1ccc(Cl)cc1N1CCN(c2cccc[n+]2C)CC1 | ? | ? | -28% | ? | i | -21%
O=C1c2cccnc2C(=O)N1CO | 9% | i | 1%[9.24 µM] | i | i | -2%
N/C(Cc1ccc([N+](=O)[O-])cc1)=N\OC(=O)c1ccc2ccccc2c1 | 18µM* | i | ? | i | i | 10%
O=C(c1ccc(Cl)cc1)c1c[nH]c(C(=O)NNc2cccc(Cl)n2)c1 | 23µM* | i | ? | i | i | -27%
Cc1ccc(CN2[C@H](C)[C@H](c3ccccc3)OCCS2(=O)=O)cc1 | nt | 23µM* | nt | 16µM* | nt | nt
CN(CC(=O)Nc1cccc(F)c1)C(=O)c1ccc(N2C(=O)c3ccccc3C2=O)cc1 | -2% | i | -5% | i | i | 6%
CC(=O)C1=C(C)NC(SCc2cccc([N+](=O)[O-])c2)=C(C#N)C1c1ccco1 (stereo unspecified) | 0% | i | -9% | 10µM* | i | 1%
O=c1cc(N2CCN(Cc3ccccc3)CC2)[nH]c(=O)n1Cc1ccc(F)cc1 | 5%[9.24 µM] | i | -23% | i | i | -18%
O=C(Nc1ccc(Cl)cc1)c1ccc(S(=O)(=O)N2CCOCC2)cc1 | 3% | i | -7% | i | i | -9%
COCCN(CC(=O)Nc1cccc(C)c1C)C(=O)c1ccc(S(=O)(=O)N2CCOCC2)cc1 | 5% | i | 2% | ? | i | 8%
O=C(NN1C(=O)C2C3c4ccccc4C(c4ccccc43)C2C1=O)c1ccc(Cl)cc1 (stereo unspecified) | -5% | i | 0% | 16µM* | i | -20%
COc1ccc(-c2nc3c4ccccc4ccn3c2CN2CCOCC2)cc1OC | -14% | i | 6% | 16µM* | ? | nt
CCN(CC)C(=O)C1CCC(CNS(=O)(=O)c2cccc3cccnc23)CC1 (stereo unspecified) | 0% | i | -3% | i | i | 0%
COC(=O)[C@@]12C[C@@H](CC(=O)NCc3ccc(C)o3)C(=O)N(CCc3ccc(OC)c(OC)c3)C1=CCC(C)(C)C2 | -22% | ? | -16% | 18µM* | nt | nt
C=CCSc1nsc(NC(=O)Nc2ccc(F)cc2)n1 | 16µM* | ? | 2.9µM* | 21µM* | 8.9µM* | ?
Cc1ccc(S(=O)(=O)N(C)CC(=O)NCC(c2ccco2)N(C)C)cc1 (stereo unspecified) | -12% | i | 9% | i | i | nt
COc1ccc(S(=O)(=O)Nc2cc(C)cc(C)n2)c2ccccc12 | 7% | i | 0% | i | i | -1%
